In PubChem BioAssay (NCI) one finds growth inhibition data, which are given here for 8 molecules.

This test in a line: NCI Yeast Anticancer Drug Screen. Data for the wt1 strain (AID 149).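 Note: 0% = growth of vehicle-treated wt1 cultures.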 The following applies: S. cerevisiae wt1 strain (SPY 50644) growth inhibition, stronger effect = higher value. The method, then: Growth inhibition of yeast strains with defined genetic alterations is measured as a screen for potential anti-cancer activity. Selected strains with alterations in DNA damage repair or cell cycle control were exposed to compounds and growth inhibition was measured relative to vehicle treated controls. The strain used in this assay is wt1

This is part of a sample that, as a whole, favours compounds with a hit. Of some 79,000 tested, about 15% had one in any assay. Values without a mark were called inactive. Active and inactive are the calls of the source. Cut-off read from the data, not from the text of the source: active = growth inhibition above about 70%; inactive = the rest.

As to `C/C(=N\Nc1ccc([N+](=O)[O-])cc1[N+](=O)[O-])c1sc(-n2nc(-c3ccccc3)cc2-c2ccccc2)nc1C`, the growth inhibition runs as follows: (at 1.2 µM) -21%; (at 3.7 µM) -4%; (at 11.0 µM) -13%; (at 33.0 µM) -1%; (at 100.0 µM) -4%.

As for `COC(=O)CC1CCc2c(ccc3ccccc23)C1(C)C(=O)OC` (stereo not given), the growth inhibition by setting is: (at 1.2 µM) -2%; (at 3.7 µM) -4%; (at 11.0 µM) 7%; (at 33.0 µM) -10%; (at 100.0 µM) -1%.

Consider `COc1cc(C2SCC(=O)N2c2ccc(-c3ccc(-n4c(-c5ccccc5)nc5ccccc5c4=O)cc3)cc2)ccc1O` (stereo not given), for which the growth inhibition is -2% (at 1.2 µM); -2% (at 3.7 µM); -1% (at 11.0 µM); -4% (at 33.0 µM); -8% (at 100.0 µM).

For the molecule `N#CNC(N)=Nc1cc2ccccc2c2ccccc12`, the growth inhibition (at 1.2 µM) was 3%; the growth inhibition (at 3.7 µM) is 25%; the growth inhibition (at 11.0 µM) is 61%; the growth inhibition (at 33.0 µM) was 87% (active); the growth inhibition (at 100.0 µM) is 90% (active).

With `COc1cccc(/C=N/C(/N=C/c2cccc(OC)c2O)c2cccc(OC)c2O)c1O`, the growth inhibition is -1% (at 1.2 µM); 1% (at 3.7 µM); 7% (at 11.0 µM); 26% (at 33.0 µM); 91% (active) (at 100.0 µM).

For the molecule `OC(CCNCc1ccccc1)c1ccc2ccccc2c1` (stereo not given), the growth inhibition is 2% (at 1.2 µM); 33% (at 3.7 µM); 41% (at 11.0 µM); 60% (at 33.0 µM); 72% (active) (at 100.0 µM).

For `Cc1cc(NCCCCCCCCNc2cc(C)nc3cc(N)ccc23)c2ccc(N)cc2n1`, the growth inhibition is -65% (at 1.2 µM); -41% (at 3.7 µM); 92% (active) (at 11.0 µM); 98% (active) (at 33.0 µM); 96% (active) (at 100.0 µM).

Turning to `CN(C)N=Nc1ccccc1C(=O)NC#N`, the growth inhibition was -8% (at 1.2 µM); -2% (at 3.7 µM); 97% (active) (at 11.0 µM); 98% (active) (at 33.0 µM); 99% (active) (at 100.0 µM).
